We go through 71 compounds from ChEMBL document CHEMBL4513216, “Probing the Open Global Health Chemical Diversity Library for Multistage-Active Starting Points for Next-Generation Antimalarials” (ACS Infect Dis, 2020).

The whole screen tested about 69,000 compounds, of which about 8,600 (12%) showed an effect of 50% or more. Many of the other results were omitted from the sample, so strong results are more common in it than they were.

This test concerns Plasmodium berghei. Briefly: Screen against P. berghei liver stage (PbLuc), transformed with Luciferase, at 10uM. Type of test: functional, HepG2. The note with it: tested at 10 uM.
Take `Cc1oc(C(C)C)cc1C(=O)N1C[C@@H]2CC[C@H]1CN(C(=O)N(C)C)C2`: the INHIBITION is given as -14.3%.

In the case of `COc1cccc(CC(=O)N2CC[C@@H]3CN(C)S(=O)(=O)[C@@H]3CC2)c1`, the INHIBITION came out at -1.28%.

On to `COCCNC(=O)[C@H]1CN(Cc2nccs2)C[C@H]2OCC[C@@H]12`, for which the INHIBITION was -3.19%.

In the case of `CC(CN1CCCC1=O)NC(=O)Nc1cccnc1-n1cccn1` (stereo unspecified), the INHIBITION is recorded as 4.66%.

For the compound `CC(C)Nc1cc(N2CCCC3(CN(C)C(=O)O3)C2)ncn1` (stereo unspecified), the INHIBITION was 17.4%.

As for `CCOCc1nc(-c2ccc(F)cc2Cl)n(C2CCN(C)CC2)n1`, the INHIBITION was 8.51%.

As for `CS(=O)(=O)NCCC1CCCCN1C(=O)NCCc1ccccc1` (stereo unspecified), the INHIBITION is listed as 28.3%.

With `CCn1cc(CNC(=O)c2nn(CC)cc2Br)cn1`, the INHIBITION is 76%.

As to `CCn1c(C)nnc1CN(C)C1CCN(Cc2nnc(C3CC3)o2)C1` (stereo unspecified), the INHIBITION worked out at 36.1%.

As for `Cc1nc(C)n(CC2CCCCN2CC(=O)Nc2cc(C)on2)n1` (stereo unspecified), the INHIBITION is 15.5%.

Consider `O=C(CN1CCCCC1Cn1cncn1)NCCc1ccc(F)cc1` (stereo unspecified), for which the INHIBITION is given as 43.4%.

In the case of `c1cnc(N2CCCC(c3n[nH]c4ncccc34)C2)nc1` (stereo unspecified), the INHIBITION is reported as -27.1%.

As to `CCOC(=O)N1CCN(C(=O)c2sc(-c3ccc(F)cc3)nc2C)CC1`, the INHIBITION was 18.8%.

Regarding `CCc1noc(CC)c1CNC(=O)Nc1ccc2[nH]nnc2c1`, the INHIBITION is recorded as 27.2%.

Regarding `O=C(c1cnccn1)N1CCC2(CC1)CCN(Cc1ccccn1)C2=O`, the INHIBITION is on record as 53.2%.

As to `CC(C)C(=O)NCCC(=O)N1CCN(c2ccccn2)CC1`, the INHIBITION came out at 24.1%.

Consider `O=S(=O)(c1cccs1)N1CCN2C[C@H](OCC3CC3)C[C@H]2C1`, for which the INHIBITION is 8.85%.

In the case of `COc1ccc(CN2CCC3(CC2)CCN(c2ncccn2)CC3)cc1`, the INHIBITION turned out to be 67.7%.

Take `Cc1nc2c(c(NC(C)C)n1)CCN(C(=O)CCO)CC2`: the INHIBITION was 46.6%.

On to `CCN(Cc1nc(COC)no1)C(=O)CCNC(=O)c1ccccc1F`, for which the INHIBITION stood at 58.1%.

Take `COc1ccc(C2CCCN2S(=O)(=O)N(C)C)cc1` (stereo unspecified): the INHIBITION was found to be -45.2%.

Take `Fc1ccccc1C1NCCc2cc3c(cc21)OCCO3` (stereo unspecified): the INHIBITION was found to be 2.6%.

Turning to `Nc1nccc(C2CCCN2CCc2ccccc2)n1` (stereo unspecified), the INHIBITION worked out at 37.8%.

On to `CCn1cc(NC(=O)C2CCC(=O)N2Cc2ccco2)cn1` (stereo unspecified), for which the INHIBITION was 20.4%.

On to `CC(C)Cn1ncc(C(=O)O)c1C1CC1`, for which the INHIBITION was found to be 14.3%.

For the compound `Cn1cc(S(=O)(=O)N(Cc2ccc(F)cc2F)C2CC2)cc1C(N)=O`, the INHIBITION is on record as 40.9%.

Take `CCOc1ccc(CCCC(=O)N2CC[C@H](NC(C)=O)C2)cc1C`: the INHIBITION is 16%.

Regarding `Cc1ccc(CN(CCCn2ccnc2)Cc2c[nH]cn2)s1`, the INHIBITION is on record as 41.5%.

As for `CCN(CC)S(=O)(=O)CC(=O)N1CCc2ccc(F)cc21`, the INHIBITION amounted to 67.4%.

With `Cc1nc(C2CCCN(C(=O)c3cc(C(C)(C)C)on3)C2)no1` (stereo unspecified), the INHIBITION is -21.8%.

As for `c1ccc2oc(CCCN3CCOC(Cn4cncn4)C3)nc2c1` (stereo unspecified), the INHIBITION is reported as 47.1%.

Regarding `Cc1nccn1-c1ccc(CNS(=O)(=O)N2CCC(C)CC2)cn1`, the INHIBITION is listed as 76%.

Regarding `Cc1nn(CCC#N)c(C)c1CCC(=O)N(C)Cc1ccc(F)cc1F`, the INHIBITION is 78.3%.

With `O=S(=O)(CC1CCCN1S(=O)(=O)C1CC1)c1ccccc1` (stereo unspecified), the INHIBITION is 7.77%.

Regarding `O=C1COC2(CCN(c3ncccn3)CC2)CN1Cc1ccccn1`, the INHIBITION is on record as -6.21%.

Take `COCCN(Cc1ccc(F)cc1Cl)C(=O)c1ccc(=O)[nH]n1`: the INHIBITION worked out at 16.6%.

For `CC(=O)Nc1nc(C(=O)N2CCCC(n3nc(C)nc3C)C2)cs1` (stereo unspecified), the INHIBITION amounted to 53.9%.

Take `CCNC(=O)[C@@H]1C[C@H](NC(=O)c2cc(CC)n[nH]2)CN1Cc1ccsc1`: the INHIBITION was -20.5%.

For `CN(C)CCNC(=O)CCn1ncc2c(Cl)cccc21`, the INHIBITION came to 55.7%.

As for `O=C(NCc1ccco1)[C@H]1C[C@@H]2CCN(c3ccncn3)C[C@@H]2O1`, the INHIBITION is listed as 21.7%.

As to `CC(=O)N1C[C@H]2CC[C@@H](C1)N(C(=O)CCc1n[nH]c3c1CCCC3)C2`, the INHIBITION is on record as 48.5%.

On to `Cc1noc(C)c1CCC(=O)NCC1(O)CCCN(c2ccccn2)C1` (stereo unspecified), for which the INHIBITION is 30.4%.

For `c1c(CN2CCCC2)nc2n1CCN(CC1CC1)C2`, the INHIBITION is on record as -44.4%.

Take `COc1cccc(CN2CCCCCC2c2cccc(F)c2)c1O` (stereo unspecified): the INHIBITION amounted to -0.29%.

`Cc1cnn(CCNCc2csc(-c3ccc(C(N)=O)cc3)n2)c1`: the INHIBITION is 43.6%.

With `O=C(Nc1cc(C(F)(F)F)c[nH]c1=O)N1CCSCC1`, the INHIBITION was -43.6%.

For the compound `Cc1cc(C)nc(C2CCN(c3ccncn3)C2)n1` (stereo unspecified), the INHIBITION is 36.9%.

As to `COc1ccc(NC(=O)CCNc2ncccn2)cn1`, the INHIBITION is listed as 61%.

`CCN(CC)C(=O)NC(C)c1ccc(Oc2cccnc2)c(F)c1` (stereo unspecified): the INHIBITION is 36.3%.

On to `CN1CC(C(=O)NCCc2ccc3c(c2)OCCO3)CC1=O` (stereo unspecified), for which the INHIBITION is 27.7%.

Take `CCC(C)(C)C(=O)N1C[C@@H]2C[C@@H](c3nnc(C)[nH]3)O[C@@H]2C1`: the INHIBITION turned out to be 30.5%.

On to `CC(C)(C(N)=O)N1CCN(C(=O)c2ccn(-c3cccc(Cl)c3)n2)CC1`, for which the INHIBITION was -14.6%.

Regarding `CC1CCN(C(=O)C2CCCN(C(=O)Nc3ccccn3)C2)CC1` (stereo unspecified), the INHIBITION is 89.6%.

In the case of `CN(Cc1ccco1)C(=O)CN1C(=O)c2ccccc2C1=O`, the INHIBITION came to 33.4%.

Consider `c1ccc(NCc2cccc(OCCN3CCOCC3)c2)nc1`, for which the INHIBITION was -8.25%.

With `Cc1cc(C(=O)N2CCn3cc(CN4CCCC4)nc3C2)no1`, the INHIBITION is given as 13.6%.

As for `O=C(c1ccc(F)c(F)c1)N1CCN2CCCC2C1` (stereo unspecified), the INHIBITION is reported as 9.52%.

For the compound `Cc1cc(NC(=O)CNC(C)(C)c2nc(C)c(C)s2)no1`, the INHIBITION is 26.6%.

As to `O=C(N1CCOCC1)N1CCN(c2ccc(Cl)nn2)C(=O)C1`, the INHIBITION is 24.2%.

As for `CC(C)=CCN1C[C@@H]2CC[C@H]1CN(C(=O)c1ccc3c(c1)OCO3)C2`, the INHIBITION was 33%.

`Cc1cnn(CC2CCN(CC(O)c3ccccc3F)CC2)c1` (stereo unspecified): the INHIBITION was -30.8%.

Consider `Cc1c(Br)cccc1S(=O)(=O)NCc1ccnn1C`, for which the INHIBITION amounted to 37.1%.

For the compound `CN1CCN(C2COC3(CCN(Cc4cccs4)CC3)C2)CC1` (stereo unspecified), the INHIBITION was 1.94%.

Take `COc1cc(N2CC[C@@H](O)[C@@H]2Cc2ccccc2)ncn1`: the INHIBITION is listed as 92.8%.

Turning to `Cc1cc(=O)n(CC(=O)NCC2CCCO2)c(-c2cccc(Cl)c2)n1` (stereo unspecified), the INHIBITION was determined as 33.5%.

Consider `O=C(c1cc(F)ccc1F)C1CCN(C(=O)c2cnccn2)CC1`, for which the INHIBITION is on record as 3.73%.

In the case of `c1ccc(Cn2cc3c(n2)C(CNCc2ccco2)OCC3)nc1` (stereo unspecified), the INHIBITION came out at -4.86%.

Regarding `Cc1cc2n(n1)CC(CNC1CCN(Cc3ccccn3)CC1)CN2` (stereo unspecified), the INHIBITION stood at 50.2%.

As for `O=C(CCc1cccc(Cl)c1Cl)N1CCOCC1c1ncon1` (stereo unspecified), the INHIBITION is recorded as 33.8%.

As to `O=C(COCc1ccccc1)NCc1ccc(O)c(F)c1`, the INHIBITION was found to be -7.93%.

As for `O=C(Cn1cccn1)NCC1CCN(Cc2cc3ccccc3[nH]2)C1` (stereo unspecified), the INHIBITION worked out at 9.79%.
